# 15-hLO-2 inh – qHTS Assay for Inhibitors of 15-hLO-2 (15-human lipoxygenase 2); purified 15hLO-2, xylenol orange hydroperoxide absorbance; Potency, µM (highest dose often 57.1 µM), for inactives: at the highest dose activity change, negative = inhibition, usual class: inhibitors; AID 881, 2007; 0.56% of 110,000 active; also: potency is read from the fitted curve at half-maximal effect; nearly all actives have a fitted effect of over 60% in size
# Target sequence (O15296 whole entry, looked up): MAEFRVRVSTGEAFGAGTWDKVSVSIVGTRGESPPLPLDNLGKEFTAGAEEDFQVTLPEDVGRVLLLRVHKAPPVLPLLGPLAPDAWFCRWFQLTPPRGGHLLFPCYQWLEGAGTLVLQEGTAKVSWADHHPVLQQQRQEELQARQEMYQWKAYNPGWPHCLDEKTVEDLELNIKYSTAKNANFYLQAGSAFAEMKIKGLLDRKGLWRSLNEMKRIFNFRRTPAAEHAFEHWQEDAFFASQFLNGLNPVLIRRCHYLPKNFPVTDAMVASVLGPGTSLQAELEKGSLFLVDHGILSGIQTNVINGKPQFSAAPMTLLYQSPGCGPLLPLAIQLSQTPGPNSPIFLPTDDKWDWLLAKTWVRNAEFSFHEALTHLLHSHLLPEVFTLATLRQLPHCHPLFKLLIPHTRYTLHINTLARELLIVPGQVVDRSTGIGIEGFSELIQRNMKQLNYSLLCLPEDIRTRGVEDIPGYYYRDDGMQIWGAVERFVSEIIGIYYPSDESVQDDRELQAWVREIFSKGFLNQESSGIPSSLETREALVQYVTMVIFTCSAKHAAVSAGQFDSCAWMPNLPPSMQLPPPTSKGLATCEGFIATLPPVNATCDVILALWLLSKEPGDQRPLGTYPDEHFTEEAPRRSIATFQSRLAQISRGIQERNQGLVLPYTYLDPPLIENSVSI
#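 Read-out: hydroperoxide product oxidises ferrous iron, measured as xylenol orange complex via the 573-to-405 nm absorbance ratio after 30 min. Reaction: 50 nM enzyme, 15 min compound preincubation, 45 uM arachidonic acid, 90 min RT, Hepes pH 7.5 with Triton X-100.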
# PNC assembly inh – High Content Assay for Compounds that inhibit the Assembly of the Perinucleolar Compartment; 3.1% of 140,000 active; AID 2417, 2010; PC3M PTB-GFP, PNC prevalence imaging, 16 h; stronger effect = lower value; activity change (PNC), negative = inhibition, % at 10 µM;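 active = readout at or below -70, meaning at least 70% loss of cells showing the perinucleolar compartment, a nuclear body marking cancer cells; inconclusive = readout between -30 and a set limit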;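 also: plate controls were DMSO wells for no effect and camptothecin positive control wells for full effect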
#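 PC3M cells stably expressing PTB-GFP, 750–1000 cells/well, treated 16 h at 37 °C with compound (23 nl of library stock), in duplicate. After paraformaldehyde fixation and Hoechst stain, imaged at 20x; PNC prevalence scored by image analysis.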
# ALOX12 inhib – qHTS Assay for Inhibitors of 12-hLO (12-human lipoxygenase); purified 12-hLO, xylenol orange hydroperoxide absorbance; 0.12% of 150,000 active; AID 1452, 2008; Polyunsaturated fatty acid lipoxygenase ALOX12 (Homo sapiens), P18054; Potency, µM (series often up to 57.1 µM), without a hit: at the top dose activity change, negative = inhibition, hits mostly inhibitors; also: potency is read from the fitted curve at half-maximal effect; nearly all actives have a fitted effect of over 55% in size
#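 Hydroperoxide output read as Fe(III)-xylenol orange absorbance, 573-to-405 nm ratio, after 30 min reaction with 40 uM arachidonic acid. Enzyme: 150 nM purified human 12hLO, 15 min compound preincubation; 25 mM Hepes pH 7.0, room temperature.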
# An asterisk follows results filed as active; ? = inconclusive; . = not tested or not shown; [ ] = another dose, or the depositor's remark. Most compounds without a hit are left out; they make up all but 3.1% or so of the library. Unless noted, calls follow the shape of the dose curve; as a rule, active = well fitted curve in the direction sought with a large enough effect; inconclusive = small, poorly fitted or top-dose-only effect, or another doubt; inactive = no such curve, though single readings can be large; an effect the other way counts as inactive or inconclusive. Unless noted, % is scaled to controls: 0 for no effect and ±100 for the full control effect.
SMILES,15-hLO-2 inh,PNC assembly inh,ALOX12 inhib
COc1ccc(C(=O)C2C3C4COC(O4)C(=O)C3C3C=Cc4ccccc4N32)c(OC)c1 (centres undefined),-21%,.,-16%
COc1ccc(C(=O)Nc2nc3c(s2)CCCC3)cc1S(=O)(=O)N1CCCc2ccccc21,.,-123*,-7%
COC(=O)CC[C@@H](C)[C@@H]1CC[C@@H]2[C@@H]3CC[C@H]4C[C@@H](O)CC[C@@]4(C)[C@@H]3CC[C@]21C,1%[11.4 µM],.,3%[11.4 µM]
COc1ccc(-c2c(C)nn(-c3ccccc3)c2N)cc1OC,.,?,2%
Cc1cc(S(=O)(=O)Nc2ccccc2C(=O)O)ccc1F,.,.,-1%
O=C(c1cc(C(F)(F)F)cc(C(F)(F)F)c1)N1CCC2(CCN(Cc3ccncc3)CC2)CC1,29%,.,-1%
COc1nc(-c2ccc(C)cc2)ccc1-c1noc(-c2ccco2)n1,-8%,0,-20%
ClC1=C(Cl)C(Cl)(Cl)C(Cl)=C1Cl,-9%,.,-3%
O=S(=O)(NCc1cn2ccccc2n1)c1cc(F)ccc1F,.,-100*,-1%
CCOC(=O)c1c(-c2ccc(C)cc2)csc1NC(=O)c1ccc(N2C(=O)CCC2=O)cc1,.,16,0%
COc1ccc(N2CCN(C(=O)c3ccc4c(=O)n(CC5CCCO5)c(=O)[nH]c4c3)CC2)cc1 (centres undefined),-3%,?,-5%
O=C(COC(=O)CNC(=O)C12CC3CC(CC(C3)C1)C2)NC1CCS(=O)(=O)C1 (centres undefined),.,?,1%
CN(C)C(=O)c1ccc(-c2cncnc2NCc2cccnc2)cc1,5%,.,.
COc1ccc(NC(=O)CSc2ccc3c4c(cccc24)C(=O)c2ccccc2-3)cc1,16µM*,48,0%
N[C@H](CCCP(=O)(O)O)C(=O)O,11%,.,-6%
COc1ccc(CCNC(=O)CN(C2CCCCC2)S(C)(=O)=O)cc1,0%,18,6%
O=C(Nc1ccc2c(c1)OCO2)C1CCCN1C(=O)OCc1ccccc1 (centres undefined),2%,-127*,-6%
CCNc1ncc2nc(-c3ccc(OC)cc3)c(=O)n(C)c2n1,23%,.,.
CCOC(=O)N1CCN(C(=O)C2CCN(S(=O)(=O)N3CCCC3)CC2)CC1,.,10,-2%
Cc1c(C)c2cc(Cl)c(OCc3nn[nH]n3)cc2oc1=O,-6%,-122*,-1%
COC(=O)N1CCC2(CC1)CN(C(=O)Nc1cccc(F)c1)C2,-2%,.,-1%
COC(=O)[C@]1(C)CCC(c2ccc(C)cc2)=C(CC(=O)O)C1,-2%[11.4 µM],.,1%[11.4 µM]
Cc1[nH]nc2c1C(c1ccccc1F)NC2=O (centres undefined),-3%,-103*,10%
O=C(Nc1ccc2c(c1)OCO2)C1CCCN1C(=O)NCc1ccccc1 (centres undefined),-5%,-28,-4%
O=C(c1csc2ccccc12)n1cccn1,-5%,-87*,-2%
SMILES,15-hLO-2 inh,PNC assembly inh,ALOX12 inhib
Cc1c(Cl)cccc1NC(CC(=O)c1ccccc1)C(=O)OCC(=O)c1cccs1 (centres undefined),.,-10,-3%
CN(C)/C=C1/C(=O)N(c2ccc([N+](=O)[O-])cc2)N=C1c1ccccc1,.,?,-10%
CC[C@@H]1O[C@]2(C=C[C@@H]1C)C[C@H]1C[C@H](CC=C(C)[C@@H](O[C@@H]3C[C@H](OC)[C@H](O[C@@H]4C[C@H](OC)[C@H](O)[C@H](C)O4)[C@H](C)O3)[C@@H](C)C=CC=C3CO[C@@H]4[C@@H](O)C(C)=C[C@@H](C(=O)O1)[C@]34O)O2,-1%[25.6 µM],.,2%[25.6 µM]
C#CC1(O)CC(C)N(C)C(C)C1 (centres undefined),2%,-91*,3%
CCc1cc2c(=O)c(-c3nc4ccccc4n3C)c(C(C)C)oc2c(CN2CCN(C)CC2)c1O,.,-104*,0%
CCC(Sc1nnnn1C)C(=O)Nc1ccc(C(C)=O)cc1 (centres undefined),5%,-87*,0%
Cc1ccc2cc(COC(=O)c3ccco3)c(=O)[nH]c2c1,4%,7,-2%
O=C(CN1C(=O)c2ccccc2S1(=O)=O)NCc1ccccc1Cl,.,-119*,-3%
COc1ccccc1OC[C@H](O)COC(N)=O,-1%[25.6 µM],.,-2%[25.6 µM]
CCN(CC)S(=O)(=O)c1ccc(F)c(C(=O)NCCCN2CCOCC2)c1,2%,-117*,-3%
O=C(Cn1c(S(=O)(=O)Cc2ccccc2)nc2ccccc21)N1CCCCC1,6%,?,2%
CC12CC3CC(C)(C1)CC(C(=O)NC(=S)N1CCCCC1)(C3)C2,?,22,16µM*
Cc1ccc(C)c(S(=O)(=O)N/N=C/c2cccnc2)c1,.,-11,3%
COc1ccc(/C=C(/C#N)c2cccnc2)cc1OC,.,121,-3%
CC(=O)NC(Cc1c[nH]c2ccccc12)C(=O)OCC(=O)Nc1cc(C)on1 (centres undefined),6%[11.4 µM],-92*,0%
CNC(=O)c1sc(-c2ccccc2)nc1C,2%,-83*,-1%
CC(C)N1CCN(c2ccc(OC[C@@H]3CO[C@@](Cn4cncn4)(c4ccc(Cl)cc4Cl)O3)cc2)CC1,33%[25.6 µM],.,5%[25.6 µM]
CCC(=O)c1ccc(OCC(O)Cn2cnc3ccccc32)cc1 (centres undefined),-4%,27,-2%
CC(C)=CCC[C@](C)(O[C@@H]1O[C@H](CO)[C@@H](O)[C@H](O)[C@H]1O)[C@H]1CC[C@]2(C)[C@@H]1[C@H](O)C[C@@H]1[C@@]3(C)CC[C@H](O[C@@H]4O[C@H](CO)[C@@H](O)[C@H](O)[C@H]4O[C@@H]4O[C@H](CO)[C@@H](O)[C@H](O)[C@H]4O)C(C)(C)[C@@H]3[C@@H](O)C[C@]12C,4%[0.0915 µM],.,-2%[0.00818 µM]
CCN(C(=O)CN1CCN(c2ccccc2O)CC1)c1c(N)n(Cc2ccccc2)c(=O)[nH]c1=O,5%,4,-15%
CCCSc1nc(C)c(-c2csc(C(C#N)=C3CCCC3)n2)cc1C#N,10µM*,?,-24%
COc1ccccc1OCCNC(=O)c1cc(F)c(F)cc1Cl,.,30,6%
COC(=O)C1=C(C(=O)OC)[C@@H]2N(C)c3ccccc3[C@@]23C[C@@H](C(=O)OC)N(S(=O)(=O)c2ccc(C#N)cc2)C3=N1,.,.,-2%[11.4 µM]
Brc1ccccc1OCCCN1CCOCC1,.,-100*,-1%
Fc1cccc(-c2cc3nc4c(c(N5CCOCC5)n3n2)CCCC4)c1,5%,-91*,-3%
SMILES,15-hLO-2 inh,PNC assembly inh,ALOX12 inhib
N#Cc1cccc(NC(=O)N2CC3(CCN(C(=O)c4cc(C(F)(F)F)cc(C(F)(F)F)c4)CC3)C2)c1,2%,.,-3%
CC1(C)C(=O)Nc2ccccc2N1C(=O)CSc1nc(-c2ccccc2)cs1,.,0,-3%
Cc1ccc(OCC(=O)NCC(=O)Nc2ccc(F)c(F)c2F)c([N+](=O)[O-])n1,.,?,1%
COC(=O)N1C(c2ccccc2)=Cc2ccccc2C1CC(C)=O (centres undefined),.,.,7%[11.4 µM]
COc1cc(OC)cc(C(=O)Nc2ccccc2N2CCOCC2)c1,-2%,29,4%
CCn1c(CNc2ccc(C(=O)O)cc2)nc2ccccc21,8%,-109*,-7%
CCCCOc1ccc(C(=O)C(CN2CCOCC2)c2ccccc2)cc1 (centres undefined),.,?,-1%
COc1ccc(C(=O)c2sc3nc(-c4ccccc4)ccc3c2N)cc1,.,-14,0%
CNC(=O)CSc1nnc(-c2cccnc2)n1CCc1ccccc1,5%,-15,-2%
CC1CCN(c2ccc(/C=N\Nc3nncn3N)cc2[N+](=O)[O-])CC1,.,-116*,-2%
CCn1c(SCc2ccccc2)nnc1C1CCCCC1,.,-6,1%
COc1cc(C2C(C#N)=C(N)Oc3cc(O)ccc32)cc(OC)c1OC (centres undefined),-6%,-91*,0%
COC(=O)c1ccccc1OCCOCCOc1cccc2cccnc12,.,?,0%
CC(Oc1ccc(Br)cc1)C(=O)NCc1cccnc1 (centres undefined),.,.,1%

# Compound activity as filed in PubChem BioAssay.
